Here are results for 8 molecules from PubChem BioAssay (EPA / NIEHS).

A short description of test [1]: ATG_E_Box_CIS: Attagene CIS-FACTORIAL HepG2 Assay for human Enhancer Box (E-box) (AID 2282936). To be noted: HepG2 E-box cis-reporter transcription, actives raise or lower the signal. The essentials: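 Multiplexed CIS reporter system in transiently transfected HepG2 cells measures native transcription factor activity. Reporter RNA after 24 h exposure is profiled by RT-PCR-capillary electrophoresis.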

Test [2] is described as follows: ATG_M_61_CIS: Attagene CIS-FACTORIAL HepG2 Assay for M61 Transcription Factor (Internal Marker) (AID 2282937). To be noted: HepG2 Attagene CIS-FACTORIAL M61 internal marker reporter; actives raise or lower the signal. Put shortly: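 Human liver HepG2, transient MRTU transfection (cis promoter elements), 24 h compound. Total RNA → oligo(dT) RT → PCR → FAM label → HpaI → CE. Internal background marker; bidirectional fitting, DMSO = baseline.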

Test [3] in a line: ATG_EGR_CIS: Attagene CIS-FACTORIAL HepG2 Assay for human Early Growth Response 1 (EGR1) (AID 2282938). The note with it: HepG2 Attagene CIS-FACTORIAL EGR reporter mRNA; actives raise or lower the signal. Put shortly:
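Transient transfection of human HepG2 with multiple cis-regulated reporter units, chemical exposure 24 h, total RNA isolated. Reverse transcription, PCR, fluorescent labelling and capillary electrophoresis quantify reporter transcripts; activity fitted bidirectionally against DMSO.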

A short description of test [4]: ATG_M_19_CIS: Attagene CIS-FACTORIAL HepG2 Assay for M19 Transcription Factor (Internal Marker) (AID 2282939). To be noted: HepG2 Attagene CIS-FACTORIAL M19 internal marker reporter; actives raise or lower the signal. The essentials:
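Following a 24 h exposure, RNA from transfected HepG2 cells was reverse-transcribed, PCR-amplified with reporter-specific primers, end-labelled with 6-FAM and HpaI-digested before capillary separation. Values represent gain or loss versus DMSO.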

Test [5] can be described thus: ATG_ERE_CIS: Attagene CIS-FACTORIAL HepG2 Assay for Estrogen Response Element (ERE) (AID 2282940). To be noted: HepG2 ERE cis-reporter, Attagene RNA transcript; actives raise or lower the signal. Put shortly:
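HepG2, transient cis-reporter units, 24 h exposure. RNA isolated, oligo(dT) RT, reporter-specific PCR, FAM extension, HpaI cut, CE detection. Gain/loss-of-signal vs DMSO.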

The nature of test [6]: ATG_Ets_CIS: Attagene CIS-FACTORIAL HepG2 Assay for human Erythroblast Transformation Specific (ETS) (AID 2282941). To be noted: HepG2 ETS cis-reporter transcription, actives raise or lower the signal. Put shortly:
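After transient cis-reporter transfection, HepG2 cells receive test chemical for 24 h. Reporter mRNA levels, measured by RT-PCR and capillary electrophoresis fluorescence, are analysed bidirectionally relative to the DMSO baseline.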

The target of test [7] is Hepatocyte nuclear factor 3-beta (Homo sapiens) (UniProt Q9Y261). In words: ATG_FoxA2_CIS: Attagene CIS-FACTORIAL HepG2 Assay for human Forkhead box A2 (FOXA2) (AID 2282942). The note with it: HepG2 cis-reporter transcription factor activity, 24 h; actives raise or lower the signal. Put shortly:
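Transient MRTU transfection of HepG2 liver cells; 24 h treatment; total RNA → oligo(dT) RT → PCR → FAM primer extension → HpaI cut → CE. Bidirectional fit vs DMSO.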

A short description of test [8]: ATG_FoxO_CIS: Attagene CIS-FACTORIAL HepG2 Assay for human Forkhead box O (FoxO) (AID 2282943). To be noted: HepG2 Attagene cis-reporter, FoxO element, mRNA; actives raise or lower the signal. Put shortly: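 Values reflect reporter mRNA induction or loss in HepG2 cells 24 h post-dosing, fitted bidirectionally with DMSO as negative control and baseline. Detection used RT-PCR and fluorescence capillary electrophoresis.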

Test [9] is described as follows: ATG_GATA_CIS: Attagene CIS-FACTORIAL HepG2 Assay for human GATA Binding Protein (AID 2282944). The note with it: HepG2 GATA cis-element reporter, Attagene multiplex mRNA; actives raise or lower the signal. Put shortly: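 DMSO serves as negative control and baseline for bidirectional fitting of reporter mRNA changes. HepG2 cells bearing transiently transfected cis-promoter reporters were exposed 24 h; transcripts detected via RT-PCR and capillary electrophoresis.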

For test [10], the target named is Bile acid receptor (Homo sapiens) (UniProt Q96RI1). In words: ATG_IR1_CIS: Attagene CIS-FACTORIAL HepG2 Assay for human Nuclear Receptor Subfamily 1 Group H Member 4 (NR1H4), IR1 submotif (AID 2282946). The note with it: IR1 reporter transcription, actives raise or lower the signal. The essentials: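 Transient MRTU transfection, HepG2; 24 h dosing; RNA → RT-PCR → 6-FAM primer extension → HpaI digest → capillary electrophoresis fluorescence. Gain/loss of signal fitted relative to DMSO.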
Chain of Bile acid receptor (Homo sapiens) (Q96RI1 whole entry, looked up): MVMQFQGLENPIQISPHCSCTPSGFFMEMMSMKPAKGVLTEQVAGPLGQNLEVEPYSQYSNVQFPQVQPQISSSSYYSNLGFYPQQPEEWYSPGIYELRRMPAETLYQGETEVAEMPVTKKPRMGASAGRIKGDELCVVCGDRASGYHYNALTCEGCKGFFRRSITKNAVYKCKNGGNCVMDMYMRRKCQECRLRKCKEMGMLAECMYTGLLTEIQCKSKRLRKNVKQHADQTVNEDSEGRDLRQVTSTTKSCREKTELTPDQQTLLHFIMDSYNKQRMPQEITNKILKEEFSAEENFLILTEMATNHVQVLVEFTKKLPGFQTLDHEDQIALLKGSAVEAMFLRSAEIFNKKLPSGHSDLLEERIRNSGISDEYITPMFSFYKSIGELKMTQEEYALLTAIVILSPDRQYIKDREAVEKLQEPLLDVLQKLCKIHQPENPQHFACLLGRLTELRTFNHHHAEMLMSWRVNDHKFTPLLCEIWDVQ

Test [11] is described as follows: ATG_ISRE_CIS: Attagene CIS-FACTORIAL HepG2 Assay for human Interferon Regulatory Factor 1 (IRF1) binding to an Interferon-Stimulated Response Element (ISRE) (AID 2282948). The note with it: HepG2 ISRE cis-reporter (Attagene), mRNA transcription readout; actives raise or lower the signal. The essentials: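 Quantitation relies on labelled RT-PCR fragments separated by capillary electrophoresis. Human HepG2 cells bearing cis-promoter reporter constructs were treated 24 h; DMSO served as baseline for bidirectional fitting.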

Test [12] can be described thus: ATG_M_32_CIS: Attagene CIS-FACTORIAL HepG2 Assay for M32 Transcription Factor (Internal Marker) (AID 2282949).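 Further: background control marker of the multiplexed CIS panel rather than a real target.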 The note with it: HepG2 Attagene cis-factorial M32 reporter, mRNA; actives raise or lower the signal. Put shortly:
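Fluorescent capillary electrophoresis peaks of HpaI-digested, FAM-labelled RT-PCR reporter products give the signal. Source: transiently transfected human liver HepG2 cells, 24 h after chemical dosing; bidirectional fitting against DMSO.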

Test [13] can be described thus: ATG_M_06_CIS: Attagene CIS-FACTORIAL HepG2 Assay for M06 Transcription Factor (Internal Marker) (AID 2282950). To be noted: HepG2 Attagene CIS-FACTORIAL M06 internal marker reporter; actives raise or lower the signal. Put shortly: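 Fluorescence-labelled RT-PCR products from cis-promoter reporter units, cut with HpaI and resolved by capillary electrophoresis, give the signal. Cells are human HepG2, dosed for 24 h. Serves as background control, fitted relative to DMSO.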

Test [14] addresses Hypoxia-inducible factor 1-alpha (Homo sapiens) (UniProt Q16665). In words: ATG_HIF1a_CIS: Attagene CIS-FACTORIAL HepG2 Assay for human Hypoxia Inducible Factor 1 (HIF1A) (AID 2282951). To be noted: HepG2 Attagene cis-factorial HIF1a reporter transcription; actives raise or lower the signal. The essentials: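 Transient MRTU transfection of human HepG2 liver cells, 24 h compound treatment, then total RNA isolation, oligo(dT) reverse transcription, PCR amplification, fluorescent labelling and capillary electrophoresis of reporter fragments. Gain or loss relative to DMSO.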

In test [15] the target is Hepatocyte nuclear factor 6 (Homo sapiens) (UniProt Q9UBC0). In words: ATG_HNF6_CIS: Attagene CIS-FACTORIAL HepG2 Assay for human Hepatocyte Nuclear Factor 6 (HNF6) (AID 2282952). The note with it: HepG2 Attagene cis-factorial HNF6 reporter transcription; actives raise or lower the signal. The essentials: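 HepG2, transient MRTU transfection (cis promoters); 24 h chemical exposure; total RNA → oligo(dT) RT → PCR → 6-FAM labelling → HpaI cut → CE; bidirectional fit vs DMSO.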
Chain of Hepatocyte nuclear factor 6 (Homo sapiens) (Q9UBC0 whole entry, looked up): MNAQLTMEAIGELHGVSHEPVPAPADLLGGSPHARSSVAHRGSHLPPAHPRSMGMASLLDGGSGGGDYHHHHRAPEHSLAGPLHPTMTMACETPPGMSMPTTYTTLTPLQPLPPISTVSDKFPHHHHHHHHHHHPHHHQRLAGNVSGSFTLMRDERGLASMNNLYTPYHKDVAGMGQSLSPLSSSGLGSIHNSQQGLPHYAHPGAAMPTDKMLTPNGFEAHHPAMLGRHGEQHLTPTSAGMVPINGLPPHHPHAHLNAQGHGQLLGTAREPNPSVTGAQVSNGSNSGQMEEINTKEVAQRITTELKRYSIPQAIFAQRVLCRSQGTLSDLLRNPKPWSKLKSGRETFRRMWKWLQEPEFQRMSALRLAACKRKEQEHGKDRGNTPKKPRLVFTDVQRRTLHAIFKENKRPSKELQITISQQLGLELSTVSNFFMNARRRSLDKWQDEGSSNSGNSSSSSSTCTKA

The nature of test [16]: ATG_MRE_CIS: Attagene CIS-FACTORIAL HepG2 Assay for human Metal Responsive Element (MRE) (AID 2282954). To be noted: HepG2 MRE cis-reporter transcription, Attagene multiplex; actives raise or lower the signal. The essentials:
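Step one: transfect HepG2 with cis-regulated reporter units. Step two: dose 24 h. Step three: isolate RNA, RT-PCR, 6-FAM label, HpaI digest, capillary electrophoresis. Fit bidirectionally to DMSO.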

The nature of test [17]: ATG_PBREM_CIS: Attagene CIS-FACTORIAL HepG2 Assay for human Phenobarbital-responsive Enhancer Module (PBREM) (AID 2282955). To be noted: HepG2 PBREM cis-reporter, Attagene multiplexed transcription; actives raise or lower the signal. The essentials:
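Endogenous transcription factors in human liver HepG2 cells drive a PBREM cis-element reporter, whose transcript level after 24 h treatment is quantified by RT-PCR with capillary electrophoresis; activity fitted in both directions against DMSO.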

Test [18] is described as follows: ATG_GLI_CIS: Attagene CIS-FACTORIAL HepG2 Assay for human Zinc Finger Protein GLI1 (AID 2282945). The note with it: HepG2, Attagene cis-factorial reporter mRNA, GLI element; actives raise or lower the signal. Put shortly: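 HepG2 cells transiently transfected with cis-promoter multiplexed reporter units report endogenous transcription factor activity. After 24 h chemical exposure, reporter mRNA was quantified by RT-PCR, 6-FAM labelling, HpaI digestion and capillary electrophoresis, with bidirectional fitting against DMSO.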

Test [19] in a line: ATG_GRE_CIS: Attagene CIS-FACTORIAL HepG2 Assay for human Glucocorticoid Response Elements (GRE) (AID 2282947). To be noted: HepG2 GRE cis-reporter, Attagene multiplex mRNA; actives raise or lower the signal. Put shortly:
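Following 24 h chemical exposure of transiently transfected HepG2 cells, total RNA was reverse-transcribed and reporter cDNA amplified, fluorescently labelled and sized by capillary electrophoresis. Signal gain or loss was fitted relative to DMSO vehicle.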

Test [20] has as its target Heat shock factor protein 1 (Homo sapiens) (UniProt Q00613). In words: ATG_HSE_CIS: Attagene CIS-FACTORIAL HepG2 Assay for human Heat Shock Transcription Factor 1 (HSE) (AID 2282953). The note with it: HepG2 HSE cis-reporter, Attagene RNA transcription; actives raise or lower the signal. The essentials:
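After a 24 h incubation with test chemical, transfected HepG2 cells were harvested for RNA; reporter transcripts were measured by RT-PCR and capillary electrophoresis. Values reflect gain or loss of signal relative to DMSO.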

Each structure is given as a SMILES string. The source made the active and inactive calls. How the source made its calls: active means hit-call score of the fitted dose curve at least 0.9, where 1 is the maximum; inactive means score below 0.9.

Chain of Hypoxia-inducible factor 1-alpha (Homo sapiens) (Q16665 whole entry, looked up, the tested form may be a part): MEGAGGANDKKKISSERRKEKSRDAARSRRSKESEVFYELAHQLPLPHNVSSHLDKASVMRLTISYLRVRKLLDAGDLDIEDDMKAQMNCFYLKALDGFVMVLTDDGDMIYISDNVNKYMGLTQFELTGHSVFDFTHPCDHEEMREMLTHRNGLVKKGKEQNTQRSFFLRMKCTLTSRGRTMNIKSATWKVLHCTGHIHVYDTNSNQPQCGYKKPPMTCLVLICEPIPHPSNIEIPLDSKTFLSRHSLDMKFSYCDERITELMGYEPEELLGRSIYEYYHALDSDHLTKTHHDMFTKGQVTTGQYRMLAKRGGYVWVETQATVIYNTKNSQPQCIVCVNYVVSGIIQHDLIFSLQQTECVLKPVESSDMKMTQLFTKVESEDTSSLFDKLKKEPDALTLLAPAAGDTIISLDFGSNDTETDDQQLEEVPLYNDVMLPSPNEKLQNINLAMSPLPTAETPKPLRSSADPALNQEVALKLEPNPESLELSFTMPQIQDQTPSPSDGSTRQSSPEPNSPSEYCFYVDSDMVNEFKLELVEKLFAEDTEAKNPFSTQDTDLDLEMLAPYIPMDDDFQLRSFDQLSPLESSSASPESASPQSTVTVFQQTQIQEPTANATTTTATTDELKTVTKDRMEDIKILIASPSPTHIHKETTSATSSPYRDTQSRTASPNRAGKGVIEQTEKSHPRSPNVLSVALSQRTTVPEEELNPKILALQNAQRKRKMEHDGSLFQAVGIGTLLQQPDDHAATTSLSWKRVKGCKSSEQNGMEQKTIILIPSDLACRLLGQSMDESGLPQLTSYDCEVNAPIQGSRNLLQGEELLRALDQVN
Chain of Hepatocyte nuclear factor 3-beta (Homo sapiens) (Q9Y261 whole entry, looked up): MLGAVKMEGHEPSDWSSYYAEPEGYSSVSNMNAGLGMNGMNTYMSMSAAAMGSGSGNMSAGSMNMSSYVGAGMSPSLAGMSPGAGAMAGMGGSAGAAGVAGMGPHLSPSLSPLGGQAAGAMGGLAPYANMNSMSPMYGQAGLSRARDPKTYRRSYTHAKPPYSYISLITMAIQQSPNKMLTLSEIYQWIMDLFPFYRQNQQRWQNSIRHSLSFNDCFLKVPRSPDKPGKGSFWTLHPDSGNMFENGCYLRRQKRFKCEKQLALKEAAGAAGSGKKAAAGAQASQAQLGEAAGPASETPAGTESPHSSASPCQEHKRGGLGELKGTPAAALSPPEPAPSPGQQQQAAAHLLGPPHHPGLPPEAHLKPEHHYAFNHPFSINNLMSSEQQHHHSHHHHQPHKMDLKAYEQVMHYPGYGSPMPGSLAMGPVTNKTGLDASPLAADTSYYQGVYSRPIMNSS
Chain of Heat shock factor protein 1 (Homo sapiens) (Q00613 whole entry, looked up): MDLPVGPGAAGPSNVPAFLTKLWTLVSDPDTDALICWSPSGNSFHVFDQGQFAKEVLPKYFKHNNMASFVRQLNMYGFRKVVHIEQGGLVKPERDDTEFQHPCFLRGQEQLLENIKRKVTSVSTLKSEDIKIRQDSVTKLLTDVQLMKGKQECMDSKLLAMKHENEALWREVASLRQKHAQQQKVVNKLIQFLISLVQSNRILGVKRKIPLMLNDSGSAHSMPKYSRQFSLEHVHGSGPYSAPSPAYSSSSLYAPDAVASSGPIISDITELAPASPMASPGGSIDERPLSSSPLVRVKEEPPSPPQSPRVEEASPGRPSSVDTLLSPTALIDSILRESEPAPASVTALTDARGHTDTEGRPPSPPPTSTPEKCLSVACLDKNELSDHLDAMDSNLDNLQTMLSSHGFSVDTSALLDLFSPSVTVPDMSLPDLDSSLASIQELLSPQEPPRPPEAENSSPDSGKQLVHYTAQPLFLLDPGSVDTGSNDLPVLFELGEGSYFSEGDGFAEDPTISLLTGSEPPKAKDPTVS

Turning to `CCCCCCCCCCC=CC#N`, the result in test [1], in test [2], in [3], in test [4], in test [5] and in test [6] was inactive. In addition, the call in [7], in test [8], in test [9], in [10], in test [11] and in test [12] was inactive. Further, the result in test [13], in [14], in [15], in [16] and in test [17] was inactive.

What is called AC50 is the concentration at which the activity in the assay is half-maximal. Regarding `C=CC(C)(CCC=C(C)C)OC(=O)C(C)C` (stereo not drawn), the result in test [1], in test [2], in [3], in test [4], in test [6] and in test [7] was inactive. Moreover, the result in [8], in test [9], in [18], in test [19], in [11] and in test [14] was inactive. Besides, the outcome in test [15], in test [20] and in [16] was inactive. The AC50 in test [5] was 32.1 µM (active).

For the molecule `COc1cc(C)ccc1C(C)C`, the result in test [1], in test [2], in test [3], in [4], in test [5] and in [6] was inactive. The molecule was called inactive in test [7], in test [8], in test [9], in test [10], in test [11] and in [12]. Further, the molecule was classed as inactive in test [13], in [14], in [15], in [20] and in test [16].

Consider `Cc1cccc(C(=O)O)c1`, for which the outcome in test [1], in [2], in [3], in test [4], in [5] and in [6] was inactive. The outcome in [7], in test [8], in test [9], in test [18], in [11] and in [13] was inactive. The molecule was classed as inactive in test [14], in [15], in [16] and in test [17].

Regarding `CCCCCC/C=C\CCCCCCCC(=O)O`, the result in test [1], in [2], in test [3], in test [4], in test [5] and in test [6] was inactive. The outcome in [7], in test [8], in test [9], in test [10], in test [19] and in test [11] was inactive. For the same molecule, the molecule was classed as inactive in test [12], in [13], in [14], in [15], in test [20] and in [16]. In addition, the result in [17] was inactive.

As to `c1ccc(CNCc2ccccc2)cc1`, the outcome in [1], in [2], in test [3], in [4], in test [5] and in [6] was inactive. The molecule was classed as inactive in [7], in [8], in test [9], in test [18], in test [19] and in [11]. The molecule was called inactive in test [13], in [14], in test [15], in [16] and in test [17].

Regarding `Cc1ccc2oc(=O)ccc2c1`, the outcome in [1], in test [2], in [3], in [4], in test [5] and in test [6] was inactive. Moreover, the molecule was called inactive in test [7], in [8], in test [9], in test [10], in test [19] and in test [11]. In addition, the outcome in [12], in test [13], in test [14], in test [15], in test [20] and in test [16] was inactive. Moreover, in test [17], the result was inactive.

In the case of `CC(C)CCCC(C)CC=O` (stereo not drawn), the outcome in test [1], in test [2], in [3], in test [4], in test [5] and in test [6] was inactive. The call in [7], in [8], in [9], in test [18], in test [11] and in test [12] was inactive. The outcome in [13], in [14], in [15], in test [20] and in [16] was inactive.
